Screening data deposited in PubChem BioAssay by Sanford-Burnham Center for Chemical Genomics.
Compounds with a hit are over-represented: about 3.9% of the library has one in this group of screens.
TWEAK Fn14 block: TWEAK-Fn14 signaling inhibition; TWEAK-stimulated Fn14 reporter cells, luciferase luminescence, 8 h; inhibition, % at 10 µM; actives 2% (n = 360,000); AID 1159606; in the data active means inhibition above about 50%
Peg3 promoter: Peg3 promoter activity inhibition | HeLa PEG-Prom luciferase reporter, luminescence, overnight | inhibition, % at 20 µM | actives 1.7% (n = 360,000) | AID 588405;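 active means inhibition of at least 50% at 20 µM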
KKLEB cytotox: counter-screen for CF NF-kB inhibitors: cytotoxicity; KKLEB CF airway cells viability, ATPlite luminescence, overnight; active compounds read low; cells stimulated with P. aeruginosa culture filtrate; activity change (cytotoxicity), % at 5 µM; actives 0.36% (n = 360,000);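 active means corrected activity change at or below -50% at 5 µM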
CF NFkB inh: blocks PAF-induced NF-kB reporter in cystic fibrosis cells | KKLEB NF-kB-GFP reporter, GFP fluorescence overnight | inhibition, % at 5 µM | actives 0.86% (n = 360,000) | AID 588850;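 active means at least 50% inhibition at 5 µM, scaled per plate between neutral and stimulator controls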;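 further: PAF is a Pseudomonas aeruginosa culture filtrate used as stimulus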
TROY NFkB inh: TROY signaling inhibition; Q293 LMP1-TROYcd NF-kB luciferase reporter, 4 h; inhibition, % at 10 µM; actives 0.98% (n = 360,000); AID 1347056;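 active means compounds whose plate-normalised and pattern-corrected inhibition of the luciferase reporter signal at the single screening dose is 50% or more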
HIF-2a inh: inhibitors of HIF-2a. AID 624352. actives 0.72% (n = 360,000). inhibition, % at 18.8 µM. 786-0 RCC cells HIF-2a reporter, luciferase luminescence, overnight;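 active means inhibition of the luminescence signal of 40% or more relative to plate controls, in a single-dose primary screen at 18.75 µM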
Hits are given with their value; n = inactive; x = no result given.

SMILES | TWEAK Fn14 block | Peg3 promoter | KKLEB cytotox | CF NFkB inh | TROY NFkB inh | HIF-2a inh
COc1cc(C2c3cc(O)c(OC)cc3CC3C(=O)OCC32)ccc1O (stereo not drawn) | n | n | n | n | n | n
Cc1ccc2c(c1)N(N=O)CCC2 | n | n | n | n | n | n
CCN1/C(=C/C=C/C2=[N+](CC)c3ccccc3C2(C)C)C(C)(C)c2ccccc21 | 82 | 96 | n | n | 66 | 39
COC(=O)C(O)(c1cn(C)c2ccccc12)C(F)(F)F (stereo not drawn) | n | n | n | n | n | n
c1cncc(CNC2CCCC2)c1 | n | n | n | n | n | n
O=P(N[C@@H](c1ccccc1)[C@@H]1C[C@H]1CO)(c1ccccc1)c1ccccc1 | n | n | n | n | n | n
Nc1c(C(=O)OCC2CCCO2)c2nc3ccccc3nc2n1Cc1cccs1 (stereo not drawn) | n | n | n | n | 68 | n
c1ccc2c(c1)Sc1ccccc1N2CC1CN2CCC1CC2 (stereo not drawn) | n | n | n | n | n | n
CC(C(=O)N1CCC2(CC1)OCCO2)C1Sc2ccccc2NC1=O (stereo not drawn) | n | n | n | n | n | n
CC(=O)OC1CCC2(C)C(CCC3C4CC(N5CC5)C(C(C)=O)C4(C)CC(=O)C32)C1 (stereo not drawn) | n | n | n | n | n | n
CSCCC(c1nnnn1Cc1ccccc1)N1CCC2(CC1)C(=O)NCN2c1ccccc1 (stereo not drawn) | n | n | n | n | n | n
Cc1ccc(-n2c(O)c(C=NCc3ccco3)c(=O)[nH]c2=S)cc1C | n | n | n | n | n | n
O=NN(CCF)C(=O)NC1CCC(=O)NC1=O (stereo not drawn) | n | x | x | x | n | n
COC(=O)C1=C(c2ccc(F)cc2OCc2ccccc2)C[C@@H]2CC[C@H]1N2C(=O)N1CCC(O)(c2ccc(Cl)cc2)CC1 | 56 | n | n | n | n | n
CC(C)c1ccc(N2C(=O)NC(=O)/C(=C/C=C/c3ccco3)C2=O)cc1 | n | 74 | n | 84 | n | n
CCn1c(O)c(C=Nc2ccc(S(N)(=O)=O)cc2)c(=O)[nH]c1=S | n | n | n | n | 52 | n
Oc1c(Cl)c(Cl)c(Cl)c(Cl)c1Cl | n | n | n | n | 63.6 | n
c1ccc(P(c2ccccc2)c2ccccn2)cc1 | n | n | n | n | n | n
NC(=O)c1cn(C2OC(CO)C(O)C2O)c2ncnc(N)c12 (stereo not drawn) | 89 | 93 | -83 | 89 | n | 67
COc1ccc(C(c2nnnn2Cc2ccccc2)N2CCC(n3c(=O)[nH]c4ccccc43)CC2)cc1 (stereo not drawn) | n | 74 | -96 | 85 | n | n
CC1(CCO)C(=O)NC(=S)NC1=O | n | n | n | n | n | n
CSCCC(c1nnnn1C1CCCCC1)N1CCC(n2c(=O)[nH]c3ccccc32)CC1 (stereo not drawn) | n | n | n | n | n | n
COCCNC(=O)c1c(N)n(CCC(C)C)c2nc3ccccc3nc12 | n | n | n | n | 73 | n
CC1=C(C)CC2(CC1)C(=O)NC(=O)NC2=O | n | 61 | n | n | n | n
COc1ccc(CCn2c(O)c(C=NCCN3CCCCC3)c(=O)[nH]c2=O)cc1OC | n | n | n | n | n | n
SMILES | TWEAK Fn14 block | Peg3 promoter | KKLEB cytotox | CF NFkB inh | TROY NFkB inh | HIF-2a inh
CCOc1ccc2[nH]c(=O)c(CN(CCO)C3(c4nnnn4C4CCCCC4)CCCCC3)cc2c1 | n | n | n | n | n | n
Nc1ccc2ccc3cccc[n+]3c2c1 | n | n | n | n | n | n
C=Cn1ccnc1P(=S)(c1c(C)nn(-c2ccccc2)c1C)c1nccn1C=C | n | n | n | n | n | n
Cc1cccc(C)c1-n1nnnc1C(CCc1ccccc1)N1CCC2(CC1)C(=O)NCN2c1ccccc1 (stereo not drawn) | n | n | n | n | 67 | n
CNC(=O)C[C@H]1CC[C@@H]2NC[C@H](O)COC[C@H]2O1 | x | x | x | x | x | n
O=c1[nH]c(O)c(/C=C2/C=CC(c3cc(Cl)ccc3Cl)=N2)c(=O)[nH]1 | n | n | n | n | 85 | n
CCN(CC)CCCNC(=O)c1c(O)c2ccccc2n(Cc2ccccc2)c1=O | n | 54.3 | n | n | n | n
CC1OC(OC2C(O)CC(OC3C(O)CC(OC4CCC5(C)C(CCC6C5CCC5(C)C(C7=CC(=O)OC7)C(O)CC65O)C4)OC3C)OC2C)CC(O)C1O (stereo not drawn) | 81 | 107 | -54 | 70 | n | 72
C/C(=C\c1ccc(N(C)C)cc1)[N+](=O)[O-] | n | 101 | n | n | n | 93
